# Assay results reported in ChEMBL document CHEMBL1157539, “Thousands of chemical starting points for antimalarial lead identification” (Nature, 2010).
# Assays:
# Type in all cases: functional
# Plasmodium falciparum [1] = assay: GSK_TCMDC: Inhibition of Plasmodium falciparum 3D7 in whole red blood cells, using parasite LDH activity as an index of growth. Test compounds present at 2uM
# Plasmodium falciparum [2] = assay: GSK_TCMDC: Inhibition of Plasmodium falciparum Dd2 in whole red blood cells, using parasite LDH activity as an index of growth. Test compounds present at 2uM
# HepG2 = assay: GSK_TCMDC: Percent inhibition of human HepG2 cell line. Test compounds present at 10uM.
SMILES,Inhibition (Plasmodium falciparum [1]) [%],Inhibition (Plasmodium falciparum [2]) [%],Inhibition (HepG2) [%]
Cc1cccc(C)c1CNc1ccnc2ccccc12.Cl,92,10,59
CC(C)C(=O)NC(Nc1ccc([N+](=O)[O-])cc1)C(Cl)(Cl)Cl (stereo not drawn),97,84,7
CC(C)COc1ccc(Cl)cc1Cc1nc(-c2nc3cccc(CN4CCN(C)CC4)c3[nH]2)cs1,99,30,15
COc1ccc(NC(=O)/C=C/c2ccccc2Cl)cc1OCCN1CCC(NCc2ccccc2)CC1,100,100,28
O=C(Nc1ccc(-c2csc3nccn23)cc1)c1ccc(Cl)cc1,100,50,54
CC1(C)N=C(N)N=C(N)N1c1ccc2ccccc2c1.Cl,95,0,48
COc1ccc(S(=O)(=O)N(CCCN2CCN(C)CC2)Cc2csc(-c3ccc(CNCc4ccccc4)cc3)n2)cc1.O=C(O)C(F)(F)F,88,86,10
O=C(NCc1cccc2ccccc12)[C@@H]1CCCN1C(=O)c1ccc(O)c(-c2ccc(Cl)c(Cl)c2)c1,98,71,0
Cc1cccc2nc(-c3ccc(-c4ccc(CN5CCN(C6CCN(C)CC6)CC5)cc4)s3)[nH]c12.O=C(O)C(F)(F)F,100,100,97
COc1cc(C2CCCCC2)c(OC)cc1CC1c2cc(O)c(Cl)cc2CCN1C.Cl (stereo not drawn),100,100,12
CCOC(=O)c1ccc(NC(=O)Nc2ccc(-c3ccc(-c4nc5cc(C(F)(F)F)ccc5[nH]4)cc3)cc2)cc1,100,52,20
